SENP6 block: SENP6 protease inhibition | 330,000 tested, 1.8% active | inhibition, % at 10 µM | Q9GZR1 | Recombinant SENP6 catalytic domain, aminoluciferin luminescence;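 active means inhibition above about 50% at the single tested dose, limit read from the data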
Platelet DG rel: modulates dense granule release in human platelets. human platelet-rich plasma, SFLLRN dense granule ATP release, luminescence. inhibition, %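 (compounds screened at 7.5 µM in platelet-rich plasma)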. 300,000 tested, 0.22% active;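 active means mean replicate score, as percent of positive control, at or above 50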
SENP8 block-1: SENP8 protease inhibition; AID 2540; 330,000 tested, 1.2% active; Q96LD8; inhibition, % at 10 µM; purified SENP8, Z-RLRGG-aminoluciferin cleavage, luminescence; in the data active means inhibition above about 50%
Target sequence (Q96LD8 whole entry, looked up): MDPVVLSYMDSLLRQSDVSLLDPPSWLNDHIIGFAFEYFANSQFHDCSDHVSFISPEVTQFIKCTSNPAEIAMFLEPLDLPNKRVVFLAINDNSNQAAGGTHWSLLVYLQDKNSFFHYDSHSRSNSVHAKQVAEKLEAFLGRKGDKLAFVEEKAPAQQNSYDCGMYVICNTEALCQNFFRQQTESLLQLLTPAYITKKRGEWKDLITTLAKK
SENP7 block: inhibitors of human SENP7 protease; Q9BQF6; recombinant SENP7, Z-RLRGG-aminoluciferin luminescence, 40 min; inhibition, % at 5 µM; 330,000 tested, 1.5% active; AID 434973;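 active means inhibition above about 50% at the single test dose, limit read from the data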
SENP8 block-2: blocks human SENP8 cleavage of Nedd8 substrate | Q96LD8 | recombinant SENP8, Nedd8 substrate fluorescence | inhibition, % at 20 µM | 360,000 tested, 0.64% active; in the data active means inhibition mostly above about 40%, no sharp cut-off; inactive means mostly below about 27%
SENP8 conf: confirmation of human SENP8 protease inhibitors; shares compounds with SENP7 block; Recombinant SENP8, Z-RLRGG-aminoluciferin luminescence, 60 min; inhibition, % at 12.5 µM; 6,200 tested, 40% active;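 active means mean inhibition across replicates above about 50%, limit read from the data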
SENP6 conf: human SENP6 inhibition, confirmed. shares compounds with SENP7 block. recombinant SENP6, Z-RLRGG-aminoluciferin luminescence. inhibition, % at 12.5 µM. 6,200 tested, 58% active
SENP7 conf: human SENP7 inhibition, confirmed | shares compounds with SENP7 block | recombinant SENP7, Z-RLRGG-aminoluciferin luminescence, 40 min | inhibition, % at 12.5 µM | 6,200 tested, 69% active
Casp3 select: inhibits human caspase-3 in SENP selectivity test; shares compounds with SENP7 block; purified caspase-3, Z-DEVD-aminoluciferin luminescence, 60 min; inhibition, % at 12.5 µM; 6,200 tested, 60% active; AID 488918;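 active means mean inhibition above about 50%, limit read from the data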
Target sequence (P42574 28-227 limits assumed): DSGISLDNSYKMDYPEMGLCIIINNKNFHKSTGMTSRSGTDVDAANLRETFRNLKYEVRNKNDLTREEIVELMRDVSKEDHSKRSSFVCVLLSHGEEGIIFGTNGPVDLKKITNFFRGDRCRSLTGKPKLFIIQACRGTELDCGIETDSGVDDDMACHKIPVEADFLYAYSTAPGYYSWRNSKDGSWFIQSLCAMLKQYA
SENP luc ctr: counter-screen for SENP inhibitors: luminescence interference; 6,200 tested, 39% active; inhibition, % at 12.5 µM; Pre-incubated SENP8/Z-RLRGG-aminoluciferin, luciferase luminescence interference; shares compounds with SENP7 block;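 active means mean inhibition above about 50% when retested at one dose, limit read from the data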
Of the large screens only hits and unclear results are named; the others gave an inactive call (follow-up assays come after a bar, where shown). Compounds with a hit are over-represented: about 2.4% of the library has one in this group of screens.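 How the source made its calls, unless noted: active means mean inhibition above about 50% in the one-dose retest (limit read from the data); inactive means the rest.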

Cc1cc(C(=O)CS(=O)(=O)c2ccc(Cl)cc2)cc(C)c1O	none
CC(C)C[C@H](NC(=O)N1CC(=O)Nc2ccccc21)C(=O)N[C@@H](Cc1ccccc1)C(=O)O	none
O=C(O)c1ccccc1C(=O)NCCc1c(C(=O)O)[nH]c2ccc(F)cc12	none
Cc1sc2ncn(CC(=O)N3CCOCC3)c(=O)c2c1-c1ccccc1	none
C[C@@H]1CN([C@@H](C)CO)C(=O)c2cccc(NC(=O)C3CCCCC3)c2O[C@@H]1CN(C)C(=O)NC1CCCCC1	none (no result: Platelet DG rel)
COc1cccc(C(=O)Nc2ccc(F)c(F)c2F)c1	SENP7 block 51 | SENP8 conf inactive | SENP6 conf inactive | SENP7 conf 77 | Casp3 select 70 | SENP luc ctr 53
COc1ccc(C(=O)/C=C2\Sc3ccccc3N2C)cc1	SENP7 block 53 | SENP8 conf 74 | SENP6 conf 77 | SENP7 conf 92 | Casp3 select 77 | SENP luc ctr inactive
Cc1ccc(/C(N)=N/OC(=O)c2ccc(C)cc2Cl)cc1	SENP6 block 80, SENP8 block-1 70, SENP7 block 85 | SENP8 conf 63 | SENP6 conf 63 | SENP7 conf 89 | Casp3 select 57 | SENP luc ctr inactive
Nc1[nH]c(C(=O)c2ccccc2)c(-c2ccc(C(F)(F)F)cc2)c1C(=O)NCc1ccc(Cl)cc1Cl	none (no result: SENP6 block, Platelet DG rel, SENP8 block-1, SENP7 block)
COc1ccc(C(=O)Nc2nnc(SCC(=O)NC3CCCC3)s2)c(OC)c1	SENP6 block 64, SENP7 block 63 | SENP8 conf inactive | SENP6 conf inactive | SENP7 conf inactive | Casp3 select inactive | SENP luc ctr inactive
Cn1c(=O)c([N+](=O)[O-])c(NCC2CCCO2)c2ccccc21 (centres undefined)	none (no result: Platelet DG rel)
CCN(CC)C(=O)c1ccc(S(=O)(=O)c2ccccc2)cc1	none
O=C(Nc1ccc2c(c1)OCO2)c1ccc(Cl)cc1Cl	SENP6 block 52.0, SENP8 block-1 55.2, SENP7 block 72.4 | SENP8 conf inactive | SENP6 conf 55.8 | SENP7 conf 86.0 | Casp3 select 68.6 | SENP luc ctr 64.5
COc1c(O)cc2oc(-c3ccc(O)cc3)cc(=O)c2c1O	SENP6 block 57.0, SENP7 block 59.0 | SENP8 conf 62.7 | SENP6 conf 59.6 | SENP7 conf 88.5 | Casp3 select 71.1 | SENP luc ctr 70.7
COc1ccc(-c2ccc3ccccc3n2)cc1	SENP6 block 94, SENP8 block-1 93, SENP7 block 99 | SENP8 conf 92 | SENP6 conf 97 | SENP7 conf 101 | Casp3 select 95 | SENP luc ctr 74
O=C(CNc1ccc(Br)cc1)c1ccccc1	SENP6 block 71.4 | SENP8 conf inactive | SENP6 conf inactive | SENP7 conf inactive | Casp3 select inactive | SENP luc ctr inactive
O=C(OCC(=O)c1cccs1)c1ccccc1	SENP8 block-1 72, SENP7 block 86 | SENP8 conf 85 | SENP6 conf 86 | SENP7 conf 97 | Casp3 select 91 | SENP luc ctr 86
CC(C)CCNC(=O)CN(C(=O)CCC(=O)Nc1ccccn1)c1ccc(F)c(Cl)c1	none
CN1CCc2c(sc(NC(=O)Cc3ccccc3)c2C(N)=O)C1	none
O=C(Nc1ccc(Cl)c(Cl)c1)c1cccc(S(=O)(=O)NCc2cccnc2)c1	none
COC(=O)c1sccc1NC(=O)CSCCc1ccccn1	none
COc1nc(C)ccc1-c1noc(-c2ccccn2)n1	SENP7 block 53 | SENP8 conf inactive | SENP6 conf 51 | SENP7 conf 86 | Casp3 select 83 | SENP luc ctr inactive
O=C(Nc1cccnc1)c1cc(-c2ccc(F)cc2)on1	SENP6 block 64, SENP8 block-1 56, SENP7 block 76 | SENP8 conf inactive | SENP6 conf inactive | SENP7 conf inactive | Casp3 select inactive | SENP luc ctr inactive
